Results from the OligoGym collection.
Note: reference of the scale not given here.

Each sequence was assayed against C2orf55 (assay: pooled miR-30 sensor sort-seq; sequence = guide strand). Conditions: shRNA.
TTGTTTGCCACAATACACTGGC gave a sensor-assay potency score (higher = more potent) of 0.782. TTTTTGGAAACAGTCTATGAAT gave a sensor-assay potency score (higher = more potent) of -1.5. With TTGAATTTAGATTTTTTCTTTC the sensor-assay potency score (higher = more potent) was -0.493. TTGATGATAAAATCAATCTTTA gave a sensor-assay potency score (higher = more potent) of -0.855. For TTAGATTTTTTCTTTCCTGTGC, the sensor-assay potency score (higher = more potent) was 0.654. With TTATCCTCTTTGTTTTGCCTGG the sensor-assay potency score (higher = more potent) was -0.575. For TTTCTTTCTGGCAAGTTCCATC, the sensor-assay potency score (higher = more potent) was -0.776. For TTTGTTTGCCACAATACACTGG, the sensor-assay potency score (higher = more potent) was -0.196. Sequence TTTGCCACAATACACTGGCAGT has a sensor-assay potency score (higher = more potent) of -1.43. With TTATTTTTGGAAACAGTCTATG the sensor-assay potency score (higher = more potent) was -0.924. ATTATTTTTGGAAACAGTCTAT showed a sensor-assay potency score (higher = more potent) of -0.496. With TTTCTGGCAAGTTCCATCCAGG the sensor-assay potency score (higher = more potent) was -0.596.

Each sequence was assayed against C2orf57 in the same assay as above. Conditions: shRNA.
In the case of TTGTCCTTGCGTCTTGAACCTG, the sensor-assay potency score (higher = more potent) is reported as -1.12. TAAAGCTTCAGCTTCAGGGTGT gave a sensor-assay potency score (higher = more potent) of 0.632. AAAACCACTAGACTCTGACTTG showed a sensor-assay potency score (higher = more potent) of -0.273. For TTGTCTTTGTCTCCAGATGTTG, the sensor-assay potency score (higher = more potent) was -1.39. TGTCCTTGCGTCTTGAACCTGC was tested, and the sensor-assay potency score (higher = more potent) was 0.175. TCTCTCAGGAACACTCGCCATT was tested, and the sensor-assay potency score (higher = more potent) was -1.27. In the case of TAGACCTGCTGTCATCCACGTT, the sensor-assay potency score (higher = more potent) is reported as -1.17. ATTTGTGACATCTTGTCTTTAC was tested, and the sensor-assay potency score (higher = more potent) was -1.19.
